Screening results from PubChem BioAssay.
FLuc modulator = firefly luciferase modulation, counter-screen for miR-21 project; purified FLuc, Km substrates, luminescence inhibition; Potency, µM (doses to about 57.5 µM), for the others: at the top dose activity change, negative = inhibition, most hits filed as inhibitors; 360,000 compounds, 6.9% hits;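 note: plate controls were vehicle for no effect and reference inhibitor for full effect; nearly all actives have a fitted effect of over 55% in size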
Target sequence (P08659 whole entry, looked up): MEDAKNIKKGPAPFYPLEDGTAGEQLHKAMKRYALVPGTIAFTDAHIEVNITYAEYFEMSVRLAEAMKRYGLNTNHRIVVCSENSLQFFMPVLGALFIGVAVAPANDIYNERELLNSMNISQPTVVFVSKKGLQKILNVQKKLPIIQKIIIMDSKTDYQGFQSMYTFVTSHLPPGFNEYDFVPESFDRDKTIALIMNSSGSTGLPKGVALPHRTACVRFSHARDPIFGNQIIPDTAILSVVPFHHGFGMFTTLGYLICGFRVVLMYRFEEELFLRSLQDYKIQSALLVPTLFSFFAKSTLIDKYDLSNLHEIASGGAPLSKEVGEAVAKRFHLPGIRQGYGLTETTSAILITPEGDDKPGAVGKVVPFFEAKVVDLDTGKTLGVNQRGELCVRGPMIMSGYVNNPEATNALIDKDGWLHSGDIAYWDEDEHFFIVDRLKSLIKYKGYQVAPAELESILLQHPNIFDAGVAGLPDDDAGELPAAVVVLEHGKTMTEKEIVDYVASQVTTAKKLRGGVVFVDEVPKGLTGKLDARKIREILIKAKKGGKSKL
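Purified P. pyralis luciferase (10nM final) with 10uM D-luciferin and 10uM ATP (Km levels) in 50mM Tris acetate pH 7.5, 10mM Mg acetate, 0.01% Tween-20, 0.05% BSA; qHTS 6-point titration, ~60 µM downward; luminescence read.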
SMN2 splice up = enhancers of SMN2 splice variant expression | HEK293 SMN2-luciferase splicing reporter, luminescence, 30-36 h | Potency, µM (doses to about 46.1 µM), for the others: at the highest dose activity change, positive = activation, actives largely listed as activators | 210,000 compounds, 2.8% hits | AID 1458; note: % of control where 0% means no effect; nearly all actives have a fitted effect of over 55% in size
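HEK293 cells carry an SMN2 […]–luciferase reporter in which exon 7 inclusion puts luciferase in frame. Cells were plated 10-12 h before compound addition, then incubated 30-36 h at 37C. ONE-Glo luminescence was read; sodium butyrate at 4.5 mM final served as control.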
Rab9 prom act = Rab9 promoter activation; AID 485297; Potency, µM (top dose mostly 9.22 µM), for inactives: at the highest dose activation, negative = inhibition, most hits filed as activators; 320,000 compounds, 2.8% hits; Huh7 Rab9 promoter-luciferase reporter, luminescence, 24 h; note: % of control where 0% means no effect; nearly all actives have a fitted effect of over 60% in size
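Luciferase signal after 10 min detection reagent at ambient indicates Rab9 promoter upregulation; stably transfected Huh7 cells were treated 24 h with compound in DMSO at 37 °C, 5% CO2.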
NPC1 prom act = activates the NPC1 promoter | Huh7 NPC1 promoter luciferase reporter, 24 h | Potency, µM (doses to about 9.22 µM), without a hit: top-dose activation, hits mostly activators | 320,000 compounds, 2.4% hits; note: % of control where 0% means no effect; nearly all actives have a fitted effect of over 60% in size
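Stable NPC1-promoter luciferase Huh7 line; cpd (DMSO) 24 h, 37 °C, 5% CO2; Amplite luciferase reagent 10 min RT; luminescence readout. qHTS format.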
ELG1 genotoxic = inducers of genotoxicity in HEK293T ELG1-luciferase cells. HEK293T ELG1-luciferase reporter, luminescence, 16 h. Potency, µM (top dose mostly 46 µM), inactives show at the highest dose activity change, positive = activation, actives largely listed as activators. 330,000 compounds, 1.3% hits; note: % of control where 0% means no effect; nearly all actives have a fitted effect of over 60% in size
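Cells (2,000/well) expressing the ELG1-luciferase fusion are dosed by pin tool and kept 16 hr at 37 °C, 5% CO2. Signal comes from ONE-Glo luciferase reagent after 30 min at room temperature.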
* hit, by the source's call; ? = inconclusive; . = no result shown; [ ] = dose if it differs, or a comment. An excerpt weighted towards active compounds, which were near 7.4% of everything screened. Calls come from the whole dose curve; as a rule, active = well fitted curve in the direction sought with a large enough effect; inconclusive = small, poorly fitted or top-dose-only effect, or another doubt; inactive = no such curve, though single readings can be large; an effect the other way counts as inactive or inconclusive. Potency is the fitted concentration of half-maximal effect.

SMILES | FLuc modulator | SMN2 splice up | Rab9 prom act | NPC1 prom act | ELG1 genotoxic
COc1ccccc1NC(=O)CCn1cnc2ccccc2c1=O | 3% | . | -2% | -3% | .
S=c1nc(-c2ccc(Cl)cc2)[nH][nH]1 | 0% | . | -6% | 2% | 1%
CC(C)(C)C1CCc2c(sc(NC(=O)C3c4ccccc4Oc4ccccc43)c2C(N)=O)C1 (stereo unspecified) | -2% | 6% | . | . | .
Cc1c(/C=N/Nc2ccc(C(=O)O)cc2)c2ccccc2n1C | 11µM* | . | 1.4µM* | 2.2µM* | ?
Cc1ccc(NC(=O)CC2Oc3ccccc3NC2=O)cc1C (stereo unspecified) | 8% | -7% | . | . | .
Cc1ccc(-c2cn3nc(N4CCCC(C(=O)NCc5ccccc5F)C4)sc3n2)cc1 (stereo unspecified) | 6µM* | . | . | . | .
Cc1ccc(S(=O)(=O)C(CNC(=O)COc2ccccc2)c2cccs2)cc1 (stereo unspecified) | -9% | . | . | . | .
COc1ccc(/C=C2\Oc3cc(OCC(=O)N4CCC(C(=O)O)CC4)ccc3C2=O)c(OC)c1 | 6.7µM* | . | -7% | 0% | 1%
O=C(c1ccccc1)c1coc2c1C(=O)c1ccccc1C2=O | 27µM* | -6% | -3% | -2% | 11%
O=C(N/N=C/c1ccccc1OCc1ccccc1)c1cccs1 | 4.3µM* | 26% | -4% | 9% | 13%
COCCn1c(=O)c(-c2cccs2)nc2cnc(Oc3cccc(Cl)c3)nc21 | . | -6% | . | . | .
COC(=O)N1[C@H]2CC[C@@]3(C)CC(=O)C[C@]1(C)C3c1ccccc12 | . | -4% | . | . | .
COc1cccc2sc(NC(=O)c3ccc(Br)s3)nc12 | 2.4µM* | -7% | ? | ? | ?
CCCCCn1cnc2sc(-c3ccccc3)cc2c1=O | 6.7µM* | ? | 2.2µM* | 2.5µM* | 13%
COC(=O)Cc1c(C)nc2nc(-c3ccc(C)cc3)[nH]n2c1=O | 8.5µM* | 8% | 21% | 15% | ?
O=C(Nc1sc2c(c1C(=O)NCC1CCCO1)CCC2)c1cc(=O)c2ccccc2o1 (stereo unspecified) | 2% | 10% | . | . | .
NS(=O)(=O)c1ccc(-c2ccc(/C=N/Nc3ccc(C(=O)O)cc3)o2)cc1 | 7.6µM* | . | 1% | 5% | 10%
Cc1ccccc1OCC(=O)Nc1ccc(OCc2cc(=O)n3ccccc3n2)cc1 | -3% | . | . | . | .
O=C(Nc1ccc2c(c1)OCO2)c1cc(-c2cccnc2)nc2ccccc12 | ? | -5% | 21% | 12% | -5%
C/C(=C\c1ccccc1)C(=O)n1nnc2ccccc21 | 19µM* | -3% | 8% | -1% | 1%
O=C(Nc1ccc(Cl)c(Cl)c1)N1CCCCCC1 | 6µM* | . | 2.5µM* | 2.8µM* | ?
O=C(O)CCC(=O)NNC(=O)CCC(=O)Nc1ccccc1 | 1% | 10% | -2% | 3% | -8%
CCc1ccc2nc3n[nH]c(N)c3cc2c1 | 4.8µM* | ? | 2.8µM* | ? | 13µM*
Cc1cccc(-n2ncc3c(N(C)Cc4ccccc4)ncnc32)c1 | 2.4µM* | . | 3.5µM* | 4µM* | ?
O=C(NCc1cccc(Cl)c1)C1CCN(c2nn3cc(-c4ccc(F)cc4)nc3s2)CC1 | -2% | . | . | . | .
SMILES | FLuc modulator | SMN2 splice up | Rab9 prom act | NPC1 prom act | ELG1 genotoxic
O=C(N/N=C/c1ccoc1)c1ccccc1F | ? | . | 18% | 19% | ?
O=C(Nc1ccc(-c2nc3cccnc3s2)cc1)c1ccco1 | 1.1µM* | 1.4µM* | 0.45µM* | 0.5µM* | 0.92µM*
CC1(C)O[C@@H]2O[C@H]([C@@H]3COC(C)(C)O3)[C@H](N)[C@H]2O1 | . | 1%[9.22 µM] | . | . | .
Cc1cc(C(=O)N/N=C/C(Cl)=C/c2ccccc2)c(C)o1 | 9.5µM* | . | 24% | 20% | 1%
O=C(O)c1ccccc1-c1csc(-c2ccccc2)n1 | 15µM* | ? | 4µM* | ? | ?
Cc1ccc(Cc2cn3cc(-c4ccc(F)cc4)nc3s2)cc1 | 0.76µM* | ? | . | . | .
CCOCC(=O)Nc1nc2ccc(C)cc2s1 | 9.5µM* | 10µM* | 1.8µM* | ? | ?
O=C(/C=C/NNC(=O)c1ccccc1)c1ccc(Br)cc1 | 27µM* | 4% | 0% | 7% | ?
O=C(Nc1sc2c(c1C(=O)O)CCCC2)c1cccc(Cl)c1 | 24µM* | . | ? | ? | -2%
CN(C(=O)CSc1ncnc2ccccc12)C1CCCCC1 | 15µM* | . | 3.5µM* | ? | ?
COc1ccc2c(c1)O[C@@H](c1ccc3c(c1)OCO3)[C@H](OC(=O)NCCOc1ccccc1)C2=O | . | 1% | . | . | .
O=C(CSc1nc2ccccc2n1CC(=O)Nc1ccc(F)cc1F)Nc1ccc(F)cc1 | 0% | . | . | . | .
CCc1ccccc1NC(=O)c1cc(S(=O)(=O)N(CC)c2ccccc2)ccc1F | 1% | . | . | . | .
CCC(C)C(NC(=O)c1ccc(Cl)cc1Cl)C(=O)O (stereo unspecified) | 19µM* | 15% | -6% | 1% | 0%
Cc1cc(C)nc(Nc2nc(-c3ccccc3)cs2)n1 | ? | . | 0.71µM* | ? | 1.6µM*
COCCCn1c(C(=O)NCCN2CCOCC2)cc2c(=O)n3ccccc3nc21 | 2.7µM* | . | -2% | -4% | 10%
C=CCOc1ccc(C(=O)/C=C2/C(=O)Nc3ccccc32)cc1 | 1.5µM* | . | -2% | -4% | 16%
Cc1ccc(NC(=O)Cn2c(=O)n(Cc3ccc4c(c3)OCO4)c(=O)c3ccc(C(=O)NC4CCCCC4)cc32)c(C)c1 | -1% | 9% | . | . | .
Cc1ccc(Nc2c(-c3ccc(N(C)C)cc3)nc3ccccn23)cc1 | 7.6µM* | 15% | . | . | .
COc1ccccc1N1CCN(c2ccc3ccccc3n2)CC1 | 0.95µM* | . | 0.32µM* | 0.32µM* | ?
Cc1ccc(NC(=O)/C=C/c2ccccc2)c(Br)c1 | 2.7µM* | 8.9µM* | . | . | .
COCCNC(=O)COc1ccc(OCCNC[C@H](O)COc2ccccc2)cc1 | . | -4% | . | . | .
Clc1ccccc1/C=N/N1CCN(Cc2ccccc2)CC1 | ? | . | 8% | 16% | 10%
Cc1ccc(-n2nc(C)c3c(C)cc(=O)n(CC(=O)NCc4ccc(OC(C)C)cc4)c32)cc1 | -5% | . | . | . | .
Cc1nnc(NC(=O)c2ccccc2NC(=O)c2ccccc2)s1 | 8.5µM* | . | -2% | 1% | -4%
SMILES | FLuc modulator | SMN2 splice up | Rab9 prom act | NPC1 prom act | ELG1 genotoxic
Cc1nc(Nc2ccc(Cl)cc2Cl)sc1C(=O)Nc1ccccc1 | 17µM* | -12% | 4% | -2% | -1%
CC1CCc2sc(C(=O)NCCCn3ccnc3)cc2C1 (stereo unspecified) | 1% | . | -2% | 1% | -10%
COCCN(CCOC)c1nc(C)nc2c1nc(-c1ccccc1)n2CCCN(C)C | . | -4% | . | . | .
N#Cc1cc2ccccc2nc1SCc1ccccn1 | 17µM* | 11µM* | 2% | -1% | 7.3µM*
CC(C)CCn1c(=O)c2cccnc2n(CC(=O)Nc2ccccc2F)c1=O | -5% | 15% | . | . | .
CC(=O)c1ccc(NC(=O)CC2Oc3ccc(C)cc3NC2=O)cc1 (stereo unspecified) | 0% | -13% | . | . | .
COc1cccc(C2Nc3ccccc3C(=O)N2c2ccc(F)cc2)c1O (stereo unspecified) | -10% | . | ? | ? | ?
